Some test systems named below: SR leukemia; RPMI-8226 leukemia; OVCAR-8 ovarian; OVCAR-5 ovarian; SK-OV-3 ovarian; IGROV1 ovarian; OVCAR-3 ovarian; HS 578T breast; NCI/ADR-RES ovarian; T-47D breast; BT-549 breast; MDA-MB-435 melanoma; SW-620 colon; MCF7 breast; HCT-116 colon; HCC-2998 colon; KM12 colon.
Assay in all cases: NCI-60 one-dose screen, 48 h (100 = growth as untreated, 0 = no growth, -100 = all killed)
Holding throughout (details): 10 µM unless noted

About 83,000 compounds went through this panel and 20% of them were active in at least one assay; those are over-represented in the sample as a whole.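 Assay: single dose, 48 h. Readout: percent growth (0 = no net growth; negative = cell death). Active: <10.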 Values without a mark were called inactive. Calls of active or inactive are those of the source.

Growth data for seven molecules are collected here from PubChem BioAssay (NCI).

Regarding `C=C(C)[C@@H]1CC[C@]2(C(N)=O)CC[C@]3(C)[C@H](CC[C@@H]4[C@@]5(C)C/C(=C/c6cccnc6)C(=O)C(C)(C)[C@@H]5CC[C@]43C)[C@@H]12`, the growth in the test with SR leukemia was 10.7% [100 µM]; with RPMI-8226 leukemia, 6.37% [100 µM] (active); in the test with OVCAR-8 ovarian it was 20.3% [100 µM]; in the test with OVCAR-5 ovarian, -6.45% [100 µM] (active); with SK-OV-3 ovarian it was 12.9% [100 µM]; in the test on IGROV1 ovarian, 14.9% [100 µM]. For the same molecule, the growth is 12.5% [100 µM] in the test with OVCAR-3 ovarian; 25.5% [100 µM] with HS 578T breast; 14.7% [100 µM] in the test on NCI/ADR-RES ovarian; 1.22% [100 µM] (active) in the test with T-47D breast; 14.1% [100 µM] in the test on BT-549 breast; 0.0948% [100 µM] (active) in the test on MDA-MB-435 melanoma. The growth was 3.53% [100 µM] (active) in the test on SW-620 colon; 10.8% [100 µM] in the test with MCF7 breast; 5.4% [100 µM] (active) in the test on HCT-116 colon; -15.9% [100 µM] (active) in the test on HCC-2998 colon; -3.05% [100 µM] (active) with KM12 colon.
`C=C(C)[C@@H]1CC[C@]2(C(=O)NCCCN)CC[C@]3(C)[C@H](CC[C@@H]4[C@@]5(C)CC[C@H](O)C(C)(C)[C@@H]5CC[C@]43C)[C@@H]12`: the growth in the test on SR leukemia was 23.7% [100 µM]; in the test on RPMI-8226 leukemia it was -6.66% [100 µM] (active); in the test on OVCAR-8 ovarian, -3.81% [100 µM] (active); in the test with OVCAR-5 ovarian, -47.7% [100 µM] (active); in the test on SK-OV-3 ovarian it was -27.2% [100 µM] (active); in the test with IGROV1 ovarian, -6.94% [100 µM] (active). For the same molecule, the growth was -45.9% [100 µM] (active) with OVCAR-3 ovarian; -9.52% [100 µM] (active) in the test with NCI/ADR-RES ovarian; -12.8% [100 µM] (active) with T-47D breast; -2.14% [100 µM] (active) in the test on BT-549 breast; -32.4% [100 µM] (active) with MDA-MB-435 melanoma; -36.2% [100 µM] (active) in the test on SW-620 colon. Moreover, the growth in the test with MCF7 breast was -8.46% [100 µM] (active); in the test on HCT-116 colon, 1.97% [100 µM] (active); with HCC-2998 colon it was -23.4% [100 µM] (active); with KM12 colon, -25.3% [100 µM] (active).
As for `Cc1cc(C)c(S(=O)(=O)/N=c2/n(-c3ccccc3)nc3n2CCN3C2=NCCN2)c(C)c1`, the growth in the test with SR leukemia is 39.9%; in the test with RPMI-8226 leukemia it was 76%; in the test with OVCAR-8 ovarian, 86.7%; in the test on OVCAR-5 ovarian, 86.5%; with SK-OV-3 ovarian, 83.2%; in the test on IGROV1 ovarian it was 65.5%. Also, the growth in the test with OVCAR-3 ovarian is 88.7%; in the test on HS 578T breast, 79.3%; in the test on T-47D breast it was 77.8%; in the test with BT-549 breast, 73.8%; in the test with MDA-MB-435 melanoma it was 69.5%; in the test on SW-620 colon it was 84.8%. The growth in the test on MCF7 breast was 90.8%; in the test on HCT-116 colon, 55.7%; with HCC-2998 colon, 61.5%; in the test on KM12 colon it was 85.4%.
Turning to `C[C@H]1[C@H](C)CC[C@]2(COC(=O)CCC(=O)O)CC[C@]3(C)C(=CC[C@@H]4[C@@]5(C)CCCNC(C)(C)[C@@H]5CC[C@]43C)[C@H]12`, the growth with SR leukemia was 80.4% [100 µM]; in the test with RPMI-8226 leukemia it was 59.7% [100 µM]; in the test on OVCAR-8 ovarian, 69.8% [100 µM]; in the test with OVCAR-5 ovarian it was 88.5% [100 µM]; with SK-OV-3 ovarian, 65.2% [100 µM]; in the test on IGROV1 ovarian, 54.9% [100 µM]. Further, the growth is 75.4% [100 µM] with OVCAR-3 ovarian; 41.8% [100 µM] in the test on HS 578T breast; 71.8% [100 µM] with NCI/ADR-RES ovarian; 36.7% [100 µM] in the test with T-47D breast; 64% [100 µM] in the test with BT-549 breast; 79.6% [100 µM] in the test with MDA-MB-435 melanoma. Also, the growth in the test on SW-620 colon was 87.7% [100 µM]; with HCC-2998 colon, 71.9% [100 µM]; in the test with KM12 colon, 78% [100 µM].
As for `CC(C)=CC/C=C(/C)[C@H]1CC[C@]2(C)[C@@H]1CC[C@@H]1[C@@]3(C)CC/C(=N/O)C(C)(C)[C@@H]3CC[C@]12C`, the growth was 45.2% [100 µM] with SR leukemia; 52% [100 µM] with RPMI-8226 leukemia; 40.8% [100 µM] with OVCAR-8 ovarian; 80.6% [100 µM] with OVCAR-5 ovarian; 68.8% [100 µM] in the test with SK-OV-3 ovarian; 76.2% [100 µM] with IGROV1 ovarian. The growth with OVCAR-3 ovarian is 52.4% [100 µM]; with HS 578T breast, 64.3% [100 µM]; with NCI/ADR-RES ovarian, 63.9% [100 µM]; in the test with T-47D breast it was 27.2% [100 µM]; in the test with BT-549 breast, 61.5% [100 µM]; in the test on MDA-MB-435 melanoma, 52.2% [100 µM]. Besides, the growth in the test on HCT-116 colon is 24.1% [100 µM]; in the test on HCC-2998 colon, 69.5% [100 µM]; in the test with KM12 colon, 51.6% [100 µM].
In the case of `Cc1ccc(Cn2c(O)c(N=NC(=O)c3ccc(S(N)(=O)=O)cc3)c3ccccc32)cc1`, the growth is 104% in the test with SR leukemia; 91.7% in the test on RPMI-8226 leukemia; 92.7% with OVCAR-8 ovarian; 109% with OVCAR-5 ovarian; 109% in the test with SK-OV-3 ovarian; 107% with IGROV1 ovarian. Moreover, the growth in the test on OVCAR-3 ovarian is 107%; in the test on HS 578T breast, 101%; with NCI/ADR-RES ovarian, 108%; in the test on T-47D breast, 83.7%; with BT-549 breast, 102%; with MDA-MB-435 melanoma, 102%. In addition, the growth was 100% in the test on SW-620 colon, 102% with HCT-116 colon, 114% with HCC-2998 colon and 106% with KM12 colon.
As for `C#CCNC(=O)CC[C@]1(C)[C@H]2CC[C@@H]3[C@@H]([C@@](C)(O)CCC=C(C)C)CC[C@@]3(C)[C@]2(C)CC[C@H]1C(=C)C`, the growth in the test on SR leukemia was 12.8% [100 µM]; in the test on RPMI-8226 leukemia it was -7.33% [100 µM] (active); in the test on OVCAR-8 ovarian it was 7.74% [100 µM] (active); with OVCAR-5 ovarian, 55.6% [100 µM]; with SK-OV-3 ovarian, 66.6% [100 µM]; in the test with IGROV1 ovarian, -62.6% [100 µM] (active). Also, the growth with OVCAR-3 ovarian was -26.4% [100 µM] (active); in the test on HS 578T breast, 35.6% [100 µM]; in the test on NCI/ADR-RES ovarian it was 53.6% [100 µM]; with T-47D breast, 37.3% [100 µM]; in the test with BT-549 breast, 41.8% [100 µM]; with MDA-MB-435 melanoma, 43.2% [100 µM]. Also, the growth in the test with SW-620 colon is -14.1% [100 µM] (active); in the test on MCF7 breast, 30.5% [100 µM]; with HCT-116 colon, 16.6% [100 µM]; in the test with HCC-2998 colon, 87.2% [100 µM]; with KM12 colon, 36% [100 µM].
